# DT40 TDP1 no CPT: qHTS for Inhibitors of human tyrosyl-DNA phosphodiesterase 1 (TDP1): qHTS in cells in absence of CPT; 420,000 compounds, 15% hits; Potency, µM (doses to about 46.2 µM), for inactives: top-dose activity change, negative = growth inhibition, most hits filed as inhibitors; DT40 Tdp1-/- hTDP1 cells, no CPT, ATP luminescence, 48 h; also: nearly all actives have a fitted effect of over 55% in size
#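 Seeded 400 DT40-hTDP1 cells/well (vehicle DMSO, no 20 nM CPT); pinned compounds; ≥48 hr at 37 °C; CellTiter-Glo luminescence as viability measure.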
# TDP1 cell CPT: DT40-hTDP1 cell growth loss with CPT. 420,000 compounds, 12% hits. Potency, µM (doses to about 46.2 µM), for the others: at the highest dose activity change, negative = growth inhibition, most hits filed as inhibitors. chicken DT40 Tdp1-/-;hTDP1 cells + 20 nM CPT, ATP luminescence, 48 h; also: nearly all actives have a fitted effect of over 55% in size
#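 Chicken DT40 Tdp1-/- cells stably complemented with human TDP1 were seeded at 400 cells/well in medium containing 20 nM camptothecin, exposed to pin-transferred compounds, and grown at 37 °C for at least 48 hr. Viability was read as ATP luminescence.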
# GCN5L2 inh: blocks human GCN5L2 histone acetyltransferase; Q92830; GCN5L2 HAT assay, ThioGlo1 CoA-SH fluorescence; Potency, µM (top dose mostly 58.9 µM), for the others: at the top dose activity change, negative = inhibition, actives largely listed as inhibitors; 390,000 compounds, 0.21% hits
#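 Fluorescence readout, Ex340nm/Em540nm: ThioGlo1 (50uM final) reacts with free CoA thiol released as 20nM GCN5L2 acetylates H3(1-25) peptide (75uM) using acetyl-CoA (70uM). Compound and enzyme sat 15 min beforehand; 20 min room-temperature reaction.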
# TDP1 block: TDP1 (human) enzyme inhibition; 350,000 compounds, 0.28% hits; AID 485290; Potency, µM (series often up to 130 µM), for the others: at the top dose activity change, negative = inhibition, usual class: inhibitors; recombinant TDP1, AlphaScreen DNA substrate cleavage; also: nearly all actives have a fitted effect of over 40% in size
#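 Here, a 5' biotin and 3' phosphotyrosine-FITC DNA oligonucleotide reports Tdp1 activity: intact substrate bridges AlphaScreen beads, while cleavage leaves a 3' phosphate and drops signal. All incubations at room temperature.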
# PLK1 PBD inh: blocks phosphopeptide binding to human PLK1 polo-box domain | P53350 | Plk1 PBD binding of FITC phosphopeptide, fluorescence polarization | Potency, µM, for the others: max response, negative = inhibition, actives largely listed as inhibitors | 360,000 compounds, 2.8% hits; also: series mostly up to about 57 µM; nearly all actives have a fitted effect of over 65% in size
# VDR inh: vitamin D3 receptor (human) inhibition | VDR-SRC2-3 peptide fluorescence polarization, 2 h | P11473 | AID 504847 | 400,000 compounds, 0.93% hits | Potency, µM, inactives show max response, negative = inhibition, hits mostly inhibitors
# Target sequence (P11473 whole entry, looked up): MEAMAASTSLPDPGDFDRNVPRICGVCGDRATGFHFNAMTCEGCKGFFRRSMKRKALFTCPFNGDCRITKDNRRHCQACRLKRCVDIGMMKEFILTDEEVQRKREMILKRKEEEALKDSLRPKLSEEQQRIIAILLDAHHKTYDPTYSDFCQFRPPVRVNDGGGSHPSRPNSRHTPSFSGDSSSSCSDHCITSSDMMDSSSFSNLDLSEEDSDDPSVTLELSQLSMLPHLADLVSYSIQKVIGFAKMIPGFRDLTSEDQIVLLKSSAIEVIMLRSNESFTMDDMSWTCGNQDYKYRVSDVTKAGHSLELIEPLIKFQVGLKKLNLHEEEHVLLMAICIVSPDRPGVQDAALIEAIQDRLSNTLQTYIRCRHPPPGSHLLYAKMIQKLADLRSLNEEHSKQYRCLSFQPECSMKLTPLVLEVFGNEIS
#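 After 23 nl compound addition and a short centrifugation, plates sat for 2 hours at ambient temperature; polarization of fluorescence then indicated loss of VDR binding to peptide SRC2-3.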
# Active calls of the source: *; ? = inconclusive; . = no result given; [ ] = remark or other dose. A selection: hits, their analogues and other compounds. The true share with any hit is near 18%. Calls follow the shape of the dose curve; as a rule, active = well fitted curve in the direction sought with a large enough effect; inconclusive = small, poorly fitted or top-dose-only effect, or another doubt; inactive = no such curve, though single readings can be large; an effect the other way counts as inactive or inconclusive. % is scaled to controls: 0 for no effect and ±100 for the full control effect; potency is read from the fitted curve at half-maximal effect.
SMILES,DT40 TDP1 no CPT,TDP1 cell CPT,GCN5L2 inh,TDP1 block,PLK1 PBD inh,VDR inh
CN(C)CCC(=O)c1ccc2c(c1)OCO2,3.66µM*,3.66µM*,0.1%,4.2%,18.9µM*,79.4µM*
O=C(CSc1nnnn1-c1ccccc1Cl)Nc1ccc2c(c1)OCCO2,20.6µM*,16.4µM*,-14.6%,1.1%,-23.5%,-12.5%
O=C(NCc1ccc(F)cc1)c1cc(C2CCCCN2C(=O)c2ccc3c(c2)CCO3)on1 (centres undefined),18.4µM*,18.4µM*,.,.,-3.1%,.
Cc1onc(-c2ccccc2Cl)c1C(=O)OCC(=O)N1CCN(c2ccccc2)CC1,16.4µM*,?,-7.6%,0.7%,-8.4%,-11.9%
CN(C)S(=O)(=O)c1cccc(C(=O)N2CCN(S(=O)(=O)c3ccc4c(c3)OCCO4)CC2)c1,16.4µM*,?,.,.,-6.7%,.
Nc1sc(-c2ccccc2)cc1C(=O)N1CCN(c2ccccc2)CC1,?,?,.,.,-6.6%,.
Cc1ccc(C(NC(=O)C2CCCCC2)c2c(O)ccc3ccccc23)cc1 (centres undefined),20.6µM*,16.4µM*,-6.5%,8.2%,4.0%,-20.5%
COc1ccc(-c2coc3c(C(=O)NCc4ccco4)cccc23)c(C)c1,?,18.4µM*,.,.,-8.0%,.
O=C(O)CCCN=CC1=C(O)CNC1=O,-16.1%,?,-1.4%,-3.5%,29.9µM*,?
COC(=O)C1CCCCN1Cc1ccc2c(c1)CN(C(=O)c1cc(C)nc3cc(F)ccc13)CCO2 (centres undefined),?,11.4%[9.04 µM],.,.,.,.
CCCCN(C)CCNC(=O)c1ccc(Cn2c(=O)[nH]c3cc(OC)c(OC)cc3c2=O)cc1,?,?,-1.8%,2.9%,.,-25.5%
CCC1CC=CC2C1C(=O)N(Cc1ccccc1)C2c1cccc([N+](=O)[O-])c1 (centres undefined),.,.,.,9.7%,.,?
CC(C)=CCC/C(C)=C/CO/N=C1/C[C@@H](O)[C@@H](O)[C@@H]2[C@H]3C(=O)N(c4ccc(F)cc4F)C(=O)[C@@H]3CC[C@H]12,.,.,.,4.8%[21 µM],.,.
CCN(CC)S(=O)(=O)c1ccc2c(c1)N(CC(=O)N1CCN(c3cccc(Cl)c3)CC1)C(=O)CO2,?,16.4µM*,-10.5%,2.8%,.,1.5%
Cc1nc2sc(C(=O)N(C)Cc3ccccc3)c(NC(=O)c3ccccc3)c2c(C)c1Cl,16.4µM*,?,-4.1%,5.8%,.,3.4%
CN(C)c1ccc(NC(=O)CSc2nc(N)c(C(=O)Nc3ccc(N(C)C)cc3)s2)cc1,12.6µM*,10µM*,-6.9%,10.3%,-14.0%,?
N#CCSc1n[nH]c2nc3c(c(=O)n12)C1(CCCCC1)Cc1ccccc1-3,-23.4%,-10.9%,?,7.7%,?,-11.5%
O=C(Cc1ccccc1)NO,-6.7%,-13.8%,-8.2%,1.0%,.,-2.2%
Cc1cccc(NC(=O)c2ccc3oc(=O)c(S(=O)(=O)c4ccc(F)cc4)cc3c2)c1C,?,-13.3%,-0.9%,9.2%,.,-12.3%
Cc1ccc(-n2nc(C)c3c(C)c(CCC(=O)Nc4ccc(CN5CCCC5)cc4)c(C)nc32)cc1,11.6µM*,?,-1.0%,.,-20.3%,18.5%
COc1ccc(CN2C(=O)c3cccc4cccc2c34)cc1F,-23.3%,-23.1%,-14.6%,50.1µM*,-6.0%,6.1%
CCCC(=O)c1cc(-c2nc3ccccc3n2C)n(C)c1,-27.4%,?,-26.5%,5.2%,-22.5%,11.2%
CCCN1C(C(=O)c2ccccc2)=C(OC(=O)COc2ccccc2)c2ccccc2S1(=O)=O,4.11µM*,4.11µM*,-6.5%,9.8%,.,4.2%
CCCSc1nc2cc(C)c(C)cc2n1CC(C)O (centres undefined),-4.5%,-2.9%,-19.0%,5.1%,-6.9%,-5.9%
CC1=Nc2ccccc2N=C(NC(=O)c2ccccc2)C1c1ccc(Cl)cc1 (centres undefined),20.6µM*,?,-7.6%,2.7%,-7.6%,-9.3%
SMILES,DT40 TDP1 no CPT,TDP1 cell CPT,GCN5L2 inh,TDP1 block,PLK1 PBD inh,VDR inh
O=[N+]([O-])c1ccc(C[n+]2cccc3ccc4cccnc4c32)cc1,1.64µM*,1.84µM*,-0.8%,7.7%,9.47µM*,79.4µM*
C(=Nc1ccc2ccccc2n1)c1cccnc1,-11.2%,?,.,.,.,.
Cn1c(=O)[nH]c(=O)c2c1nc(CN1CCN(c3ccccc3F)CC1)n2Cc1ccc(F)cc1,-26.7%,-25.4%,-1.9%,9.0%,.,-5.6%
COc1ccc2oc(=O)c(C(=O)N3CCN(C(=O)c4ccccc4)CC3)cc2c1,-5.2%,-23.1%,-12.0%,.,-4.3%,3.7%
O=C(c1ccccc1)N1CCC(=O)N1c1ccccc1,4.2%,17.9%,11.2%,2.3%,-3.7%,-6.2%
CC(Oc1ccccc1)C(=O)Nc1nc(-c2ccncc2)cs1 (centres undefined),-11.4%,?,-0.1%,0.8%,-16.7%,6.5%
Cc1ccc(S(=O)(=O)N2CCN(C(=O)C3CCN(c4ncnc5sc(C)c(C)c45)CC3)CC2)c(C)c1,3.66µM*,8.2µM*,.,.,-9.3%,-0.7%
C[N+]1(CC(=O)c2ccc(-c3ccccc3)cc2)CCOCC1,-16.2%,?,.,.,.,.
O=C(C[n+]1ccc(/C=C/c2c[nH]c3ccccc23)c2ccccc21)c1ccccc1,?,-8.2%,.,.,.,.
Cc1ccc(SCC(c2ccccc2)N2CCN(CCc3ccccc3)CCC2=O)cc1 (centres undefined),.,.,.,15.0%,.,-14.7%
N#Cc1ccc(C(=O)NCc2ccc3c(c2)CCN3C(=O)c2ccc(F)cc2)cc1,23.1µM*,?,0.5%,1.5%,.,8.8%
Nc1ccc(/C=C/c2nc3ccccc3s2)cc1,12.6µM*,11.2µM*,.,.,.,.
Cc1sc2cc3c(c(C(=O)c4ccccc4)[n+]2c1C)-c1cccc2cccc-3c12,1.3µM*,1.03µM*,-6.1%,2.6%,?,7.5%
Cc1cc(C)c(C(=O)c2ccccc2C(=O)O)c(C)c1,?,-7.2%,.,.,-10.7%,.

# High-throughput results (PubChem)
